Screening data: PubChem BioAssay, National Center for Advancing Translational Sciences (NCATS)
AMA1 RON2 block – disrupts binding of P. falciparum AMA1 to RON2; AlphaScreen AMA1-biotinylated RON2 peptide binding; Potency, µM (doses to about 58.2 µM), usual class: inhibitors; 0.2% of 360,000 active; further: nearly all actives have a fitted effect of over 45% in size
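AMA1 (3D7) with his tag at 25 nM final met compounds first, then biotinylated RON2 peptide at 25 nM; detection used donor plus acceptor beads, 10 µg/mL apiece, read by AlphaScreen after 30 min at room temperature.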
Pf growth 48h – P. falciparum growth inhibition at 48 hours (one generation); P. falciparum luciferase growth in erythrocytes, 48 h; Potency, µM (series often up to 28.7 µM), most hits filed as inhibitors; 5.9% of 310,000 active
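First compound was added to culture medium, then infected red cells at 0.1% parasitemia and 2% hematocrit (final). After incubation at 37 C under 5% CO2, luciferase detection reagent was dispensed and light output recorded.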
Shiga inhibitor – inhibitors of Shiga toxin in Vero cells | Vero cells, Shiga toxin protein synthesis inhibition reporter | 9.2% of 290,000 active | AID 2315 | inhibition, % at 38.7 µM; in the data active means inhibition mostly above about 28%, no sharp cut-off; inactive means mostly below about 43%
CHX counter – counter-screen for Shiga toxin inhibitors: cycloheximide protein synthesis inhibition; 12% of 300,000 active; cell reporter, cycloheximide protein synthesis inhibition counterscreen; max response, %; AID 2314; in the data active means max response mostly above about 13%, no sharp cut-off; inactive means mostly below about 14%; further: read at 38.3 µM for the half of the compounds with a filed dose
SARS PLpro yeast – blocks SARS-CoV papain-like protease in a yeast assay | S. cerevisiae expressing SARS-CoV PLpro, growth rescue | Potency, µM (titrated, usually from 32.9 µM), hits mostly activators | 0.19% of 330,000 active | AID 485353; calls by dose curve; further: nearly all actives have a fitted effect of over 55% in size
Pf growth 96h – P. falciparum growth inhibition at 96 hours | Potency, µM (doses to about 28.7 µM), usual class: inhibitors | P. falciparum luciferase reporter growth, 96 h | 6.9% of 320,000 active
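Two parasite generations (96 h, 37 C, 5% CO2) of compound exposure in infected erythrocytes (0.05% parasitemia, 2% hematocrit). Luciferase-reporter P. falciparum; decreased luminescence indicates inhibited growth, aimed at apicoplast-acting delayed death.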
Each line names hits and unclear results; the compound was inactive in the other large screens. Shown are actives, neighbours in structure and some others; about 19% of the full set was active somewhere. Unless noted, the call rests on the fitted dose curve; in most records, active means well fitted curve in the direction sought with a large enough effect; inconclusive means small, poorly fitted or top-dose-only effect, or another doubt; inactive means no such curve, though single readings can be large; an effect the other way counts as inactive or inconclusive.

COc1ccc(C(CNC(=O)C(CC(C)C)NS(=O)(=O)c2ccc(C)cc2)N2CCOCC2)cc1 (stereo not drawn)	Pf growth 48h inconclusive, Pf growth 96h inconclusive (no result: Shiga inhibitor, CHX counter)
Cc1nc(N)nc(N/N=C/c2c(F)cccc2Cl)n1	none
CC(NC(=O)C1CCN(C(=O)c2ccc(F)cc2)CC1)c1ccc(-n2ccnc2)cc1 (stereo not drawn)	Pf growth 96h inconclusive (no result: Shiga inhibitor, CHX counter)
CC1CC(=O)Nc2ccccc2N1C(=O)CSc1nnnn1C(C)C (stereo not drawn)	none (no result: Shiga inhibitor, CHX counter)
C/C(=N\NC(=O)c1c(Cl)c(C)nn1C)c1ccc(NC(=O)c2ccncc2)cc1	Pf growth 48h inconclusive, CHX counter 12.5, Pf growth 96h inconclusive
CCn1c(C)nnc1SCC(=O)Nc1ccccc1OC	Pf growth 96h inconclusive (no result: Shiga inhibitor)
CC(C)/C(=N/Nc1ccccc1[N+](=O)[O-])c1ccccc1	AMA1 RON2 block inconclusive, Shiga inhibitor 48, CHX counter 27, Pf growth 96h 8.3µM
CCOC(=O)c1sc2nc(CN3CCN(c4cccc(C(F)(F)F)c4)CC3)[nH]c(=O)c2c1C	none
CCOC(=O)c1cccc(-c2ccc(C=O)o2)c1	Shiga inhibitor 116, CHX counter 47, Pf growth 96h inconclusive
Cc1ccccc1/C(N)=N/OC(=O)/C=C/c1ccccc1	Shiga inhibitor 159, CHX counter 44 (no result: Pf growth 96h)
O=c1cc(-c2ccc(O)cc2)oc2cc(O[C@@H]3O[C@H](CO)[C@@H](O)[C@H](O)[C@H]3O[C@@H]3OC[C@](O)(CO)[C@H]3O)cc(O)c12	Pf growth 48h 10µM, Pf growth 96h inconclusive
CN(c1ccccc1)c1nc(N)c([N+](=O)[O-])c(NCCO)n1	Pf growth 48h inconclusive
COc1cccc(OC)c1C(=O)Nc1ccc2c(c1)OCCO2	none
O=C([C@H]1O[C@@H](n2ccc(=O)[nH]c2=O)[C@H](O)[C@@H]1O)N1CCC(F)(F)CC1	none (no result: Pf growth 48h, Shiga inhibitor, CHX counter, SARS PLpro yeast, Pf growth 96h)
O=C(O)CCCNc1c(C(=O)Nc2ccc(Cl)cc2)cc([N+](=O)[O-])cc1[N+](=O)[O-]	none
Cc1cccc(C)c1NC(=O)c1csc(COCCO)n1	none (no result: Pf growth 48h, Shiga inhibitor, CHX counter, SARS PLpro yeast, Pf growth 96h)
CC1CC2OC2/C=C\C=C/C(=O)Cc2c(Cl)c(O)cc(O)c2C(=O)O1 (stereo not drawn)	none (no result: AMA1 RON2 block, Pf growth 48h, SARS PLpro yeast, Pf growth 96h)
Cc1ccc(-c2n[nH]c(=S)n2/N=C/c2ccc(C(=O)O)cc2)cc1	none (no result: Pf growth 48h)
Cc1cccc(Nc2nc(-c3ccccn3)cs2)n1	Pf growth 48h inconclusive, Shiga inhibitor 63, CHX counter 37
COc1ccc(-n2c(CCC(=O)O)ccc2-c2ccc(F)cc2)c(OC)c1	none
CN1CCCC(OC(=O)CCCC(=O)OC2CCCN(C)C2)C1 (stereo not drawn)	none (no result: Pf growth 96h)
CSc1ccccc1OCc1cc(C(=O)NC(C)Cc2cccc(C)n2)no1 (stereo not drawn)	Pf growth 48h 10µM, Shiga inhibitor 88, CHX counter 49, Pf growth 96h inconclusive
Cc1ccc(/C=C2\SC(N3CCN(C(c4ccccc4)c4ccccc4)CC3)=NC2=O)o1	AMA1 RON2 block inconclusive, Pf growth 48h 5.9µM, Pf growth 96h 1.7µM
COc1cc(SC)ccc1C(=O)Nc1ccc(C)cc1C	Shiga inhibitor 106, CHX counter 47, Pf growth 96h inconclusive
O=C(Cc1nnc(NC(=O)Nc2ccc(F)cc2)s1)Nc1ccccc1	none
Cc1cccc(Nc2nc(-c3cccs3)cs2)n1	Shiga inhibitor 68, CHX counter 46
COc1ccc(-c2nc3ccccc3nc2-c2ccc(OC)c(OC)c2)cc1OC	Pf growth 48h inconclusive
CCOC(=O)N1CCN(C(=O)c2cn(CC)c3cc(N4CCN(C)CC4)c(F)cc3c2=O)CC1	none (no result: AMA1 RON2 block)
N#C/C(=C\c1cccc(O)c1)C(=O)Nc1ccc2c(c1)OCCO2	Pf growth 48h inconclusive, Shiga inhibitor 83, CHX counter 60
O=C(NC1CCCc2c1cnn2-c1ccc(F)cc1F)c1ccccc1N1CCOCC1 (stereo not drawn)	Pf growth 48h inconclusive, Pf growth 96h 4.15µM
COc1ccc2cc(/C=N/NC(=O)CN(c3ccccc3C)S(=O)(=O)c3ccccc3)c(Cl)nc2c1	none
Sc1oc(-c2ccccc2)cc1C=Nc1ccccc1	CHX counter 30, Pf growth 96h inconclusive (no result: Pf growth 48h)
C[C@H]1CN([C@@H](C)CO)C(=O)c2cc(Br)cnc2O[C@H]1CN(C)S(=O)(=O)c1ccccc1F	none (no result: Pf growth 48h, Shiga inhibitor, CHX counter, SARS PLpro yeast, Pf growth 96h)
O=C1N/C(=N\N=C\c2cccnc2)SC1Cc1ccc(SC(F)F)cc1 (stereo not drawn)	Pf growth 48h 3.3µM (no result: Pf growth 96h)
COc1ccc(Cn2c(O)c(/C=N/NC(=O)c3cccnc3)c3ccccc3c2=O)cc1	Pf growth 48h 13.1µM, SARS PLpro yeast inconclusive, Pf growth 96h 5.22µM
COc1ccc(/C=N/NC(=O)c2cccc(NC(=O)c3ccc(Cl)cc3)c2)c(OC)c1	Shiga inhibitor 31
Cn1ccc(C(=O)N/N=C/c2c[nH]c3ccccc23)n1	Shiga inhibitor 59, CHX counter 45, Pf growth 96h inconclusive
CCn1nnnc1SCC(=O)c1ccc(C)cc1	Shiga inhibitor 121, CHX counter 38
Cc1nc(NC(=O)CCc2ccccc2)sc1C	Shiga inhibitor 68, CHX counter 40, Pf growth 96h inconclusive
CCc1sc(C(=O)Nc2nccs2)cc1C	Shiga inhibitor 55.5, CHX counter 57.2
CCC(=O)Nc1c(C#N)c2nc3ccccc3nc2n1-c1ccc(C)cc1	none (no result: Pf growth 48h, Shiga inhibitor, CHX counter, SARS PLpro yeast, Pf growth 96h)
CNC(=O)c1cc(C(=O)c2ccc(F)cc2C(F)(F)F)c[nH]1	none
Cc1ccc(NS(=O)(=O)c2ccc(NC(=O)c3cccc(NC(=O)C(C)C)c3)cc2)cc1	Pf growth 96h 1.65µM
Cc1ccc2cc3cc(C(=O)NCCCN4CCCC4=O)oc3nc2c1	Pf growth 48h 2.62µM, Pf growth 96h inconclusive
COc1ccc(C(CNC(=O)c2cccc(S(=O)(=O)Nc3ccccc3OC)c2)N2CCCC2)cc1 (stereo not drawn)	Pf growth 48h inconclusive, Pf growth 96h 13µM (no result: Shiga inhibitor, CHX counter)
Fc1ccc(-n2nnnc2-c2cnc(-c3cccs3)nc2C(F)(F)F)cc1	Pf growth 48h inconclusive, Pf growth 96h 5.2µM
Cc1c(O)ccc(/C=N/Nc2ncccc2[N+](=O)[O-])c1O	Shiga inhibitor 141, CHX counter 32, Pf growth 96h inconclusive
O=C(c1sc2ccccc2c1Cl)N1CCN(c2ccccn2)CC1	none
COc1cc(OC)cc(C(=O)Nc2nnc(SCC(=O)NCc3ccco3)s2)c1	CHX counter 34
Cc1cc(-c2ccccc2)nc(N/N=C/c2ccco2)n1	Shiga inhibitor 85.1, CHX counter 35.7
O=C(O)C1=C(C(=O)O)C2C=CC1C2	none (no result: Pf growth 48h, Shiga inhibitor, CHX counter, SARS PLpro yeast, Pf growth 96h)
COc1cc(OC)nc(Oc2cc(/C=N/O)ccc2OC)n1	none
Cc1ccc(-c2nc3[nH]c(=O)cc(NC(=O)c4cccs4)n3n2)cc1	Pf growth 48h inconclusive, Pf growth 96h inconclusive
CCN(CC)CCOC(=O)c1ccc(NC(=O)/C=C/c2cccs2)cc1	Pf growth 48h inconclusive, Shiga inhibitor 118, CHX counter 75, Pf growth 96h inconclusive
CCOC(=O)N1CCN(C(=O)COC(=O)c2oc3ccc(OC)cc3c2C)CC1	Shiga inhibitor 32, CHX counter 16
O=C(O)c1ccc(/C=N/n2cc(-c3ccccc3)[nH]c2=S)cc1	none
